Screens (PubChem BioAssay)
This is a sample that favours compounds with a hit; in the whole collection about 1.3% have one here.
Sa RN4220 lethal – S. aureus RN4220 growth inhibition | OD600, 16 h | inhibition, % (test concentration not listed) | 330,000 tested, 0.33% active; in the data active = inhibition above about 85%;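 also: plate controls were untreated cells for no effect and reference antibiotic for full effect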
BJeLR lethal – kills HRASV12-expressing BJeLR cells; BJeLR (HRASV12) viability, CellTiter-Glo ATP luminescence, 48 h; inhibition, % (test concentration not listed); 300,000 tested, 0.17% active; in the data active = inhibition above about 50%; inconclusive = no clear call, values can overlap the other calls
Sa ugtP lethal – kills S. aureus RN4220 lacking UgtP; S. aureus RN4220 ugtP deletion, OD600 growth, 16 h; growth inhibition, % (no concentration beside the values); 330,000 tested, 0.54% active; AID 1259309; in the data active = growth inhibition above about 68%;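 also: plate controls were untreated wells for no effect and antibiotic for full effect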
PfHsp40 yeast – rescue of PfHsp40-mediated yeast toxicity; S. cerevisiae expressing PfHsp40, growth rescue, ATP luminescence; growth rescue, % at 12.5 µM; 340,000 tested, 0.68% active; in the data active = growth rescue above about 28%, passing the limit was not always enough; inconclusive = no clear call, values can overlap the other calls;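 also: yeast W303a lacking pdr1 and pdr3 grown in galactose medium; growth measured after three days at 30 °C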
SARS 3CLpro inh – SARS-CoV 3CLpro protease inhibition. P0C6X7. recombinant SARS-CoV 3CLpro, quenched FRET peptide cleavage. inhibition, % at 6 µM. 290,000 tested, 0.14% active. AID 1706; in the data active = inhibition above about 12%
* marks the source's active call; other numbers are inactive results; ? = inconclusive; . = not tested or not shown.

SMILES	Sa RN4220 lethal	BJeLR lethal	Sa ugtP lethal	PfHsp40 yeast	SARS 3CLpro inh
Cc1ccc(-n2nc(C)cc2Nc2ncc(Cl)cc2Cl)cc1	7.9	-2.8	3.4	93.4*	2.9
CCC(C(=O)C(C)C(O)C(C)CCc1ccc(C)c(O)c1C(=O)O)C1O[C@](CC)(C2CC[C@](O)(CC)C(C)O2)CC1C (stereo partly specified)	98.6*	.	90.5*	.	.
CC(C)=CCc1c(O)cc2c(=O)c3ccc(O)cc3oc2c1O	-3.4	3.3	35.3	147.1*	.
CN(C)CCNC(=O)c1onc(CSc2ccc(F)cc2)c1C(=O)NCCN(C)C	1.7	6.1	-1.9	33.8*	.
CC1(C)CC(=O)C2=C(C1)OC1=C(C(=O)CC(C)(C)C1)C2c1cc([N+](=O)[O-])cc([N+](=O)[O-])c1O	1.0	5.8	2.2	-0.1	2.0
CCc1ccc(/C=C/C(=O)C2C(=O)c3ccccc3C2=O)cc1	100.2*	-3.0	96.6*	-0.1	5.2
CC(C)CNC(=S)N(CCN(C)C)Cc1cc2cc3c(cc2[nH]c1=O)OCCO3	1.6	-6.5	2.1	12.7	9.3
CCCCOc1ccc(C(=O)NCC(=O)N(C)Cc2nc3ccccc3c(=O)[nH]2)cc1	-1.4	.	13.2	2.8	.
COc1ccc(C=CC(=O)c2ccc([N+](=O)[O-])o2)cc1OC	48.1	.	100.0*	.	.
O=C(O)CNc1nc(-c2ccccc2)nc2c1oc1ccccc12	7.0	6.3	3.8	-0.2	1.0
CN(CCO)c1cc(Sc2nc3ccccc3s2)c2nonc2c1[N+](=O)[O-]	57.1	40.2	87.8*	0.5	-1.5
O=c1c2ccccc2oc2ccc(-c3ccc4[nH]ccc4c3)cc12	12.9	-2.4	92.3*	21.1	.
O=C(C(=O)c1cc(Br)ccc1O)c1cc(Br)ccc1O	100.2*	.	100.3*	111.8*	.
CCOc1ccc(NC(=S)Nc2cc(-c3ccccc3)[nH]n2)cc1	-1.4	-16.4	-7.1	105.8*	4.1
COc1cc(C2(c3ccc(O)c(OC)c3)C(=O)N(C)c3ccc(Br)cc32)ccc1O	2.4	-5.6	-1.4	1.9	.
c1ccc(-c2nc(NCc3cccnc3)c3oc4ccccc4c3n2)cc1	-2.1	-0.4	7.2	48.0*	-2.1
Cc1onc(-c2ccccc2)c1C(=O)NC(=S)Nc1sc2c(c1C#N)CCCC2	4.7	3.9	0.8	-0.4	-1.1
O=C1C=CC(=O)N1c1ccc(Sc2ccc([N+](=O)[O-])cc2)cc1	.	63.8*	.	.	6.5
CC(C)Nc1ccc(Nc2ccnc3cc4ccccc4cc23)cc1	10.8	44.4	2.1	-1.0	-3.1
CC(=O)OCCN(C)c1cc(SC(C)C)c2nonc2c1[N+](=O)[O-]	2.1	4.0	8.8	0.6	3.2
COc1ccc(Cn2nnnc2C(C(C)C)N2CCc3ccccc32)cc1 (stereo unspecified)	12.6	1.6	1.8	5.9	-3.9
Cc1ccc(-c2cc(-c3ccc(F)cc3)n[nH]2)c(O)c1	-12.8	5.5	48.2	180.3*	3.5
Cc1cccc(NC(=O)CC2SC(=Nc3nccs3)N(C)C2=O)c1 (stereo unspecified)	7.1	.	-6.5	.	.
C/C(=N\Nc1ccc([N+](=O)[O-])cc1)c1ccc(O)cc1	.	-1.9	.	180.0*	7.3
COc1cccc(NC(=O)N2CCC(C(=O)Nc3ccc(C)cc3C)CC2)c1	6.2	-3.2	12.5	-0.2	0.1
SMILES	Sa RN4220 lethal	BJeLR lethal	Sa ugtP lethal	PfHsp40 yeast	SARS 3CLpro inh
CCCCCCCNC(=O)C1(CC2CC(c3cccc(Br)c3)=NO2)CCN(C(=O)C2(C)CC2)CC1 (stereo unspecified)	1.5	.	-18.7	2.4	.
O=C(C=Cc1cccc([N+](=O)[O-])c1)c1ccc([N+](=O)[O-])o1	100.4*	.	99.8*	.	.
Oc1cc(-c2cccnc2)cc2cccnc12	100.2*	.	100.1*	3.2	.
CCOc1ccc(CCNC(=O)c2cccc(S(=O)(=O)N3CCOCC3)c2)cc1OCC	3.0	8.4	13.4	-0.8	.
CCOCCCNC(=O)C1(O)c2cc(Br)ccc2NC(=O)N1c1ccc(CC)cc1 (stereo unspecified)	.	1.4	.	-1.3	3.9
CC(=O)c1ccc(Nc2cnn(C34CC5CC(CC(CC(=O)O)(C5)C3)C4)c(=O)c2Cl)cc1	0.6	4.0	-0.1	-0.2	-1.2
COc1ccc(C(CNC(=O)CN2C(=O)NC(C)(c3ccc4ccccc4c3)C2=O)N2CCCC2)cc1 (stereo unspecified)	0.8	.	-0.2	1.0	.
Cc1ccnc2c1ccc1c(C)ccnc12	27.6	.	37.8	81.5*	.
CCCCOc1ccc(CSCCN=C(N)N)cc1	20.9	-0.1	100.1*	0.0	-4.5
Cn1c2ccccc2c2cc(C(=O)O)ccc21	6.3	10.5	3.1	41.6*	4.8
CC(Oc1ccccc1)C(=O)NC1C(=O)N2C1SC(C)(C)C2C(=O)O (stereo unspecified)	100.3*	1.9	100.3*	0.4	0.9
Cc1cccnc1NC(=S)NCCc1ccccc1	8.4	0.9	12.2	60.5*	8.7
COC(=O)CCC(=O)c1oc2ccc(OC)cc2c1N	-12.6	11.2	-11.7	-0.3	3.5
O=C(c1ccc(Br)o1)N1CCN(CCc2ccncc2)CC1	2.3	2.9	2.4	2.5	-0.3
COc1ccc2nc(N3CCC(C)CC3)c(C#N)cc2c1	3.9	-4.6	88.8*	0.6	-5.4
Cc1ccc(Cl)cc1NC(=O)C1CCCN1S(=O)(=O)c1ccc(-c2ccc(=O)[nH]n2)s1 (stereo unspecified)	96.5*	6.4	96.6*	-0.1	6.2
O=C(CCN1C(=O)C2C3C=CC(C4CC34)C2C1=O)Oc1cccc2cccnc12 (stereo unspecified)	100.2*	6.2	98.1*	-0.5	4.8
COc1ccc(-c2c(-c3cc(OC)cc(OC)c3)sc3ccc(OC)cc23)cc1	-8.5	.	92.1*	-0.9	.
CCS(=O)(=O)N1Cc2ccccc2CC1C(=O)N1CCN(c2ccccc2)CC1 (stereo unspecified)	2.9	-2.5	5.0	-0.7	3.0
CC(C)C[C@@H]1CN=C(N)N1C[C@@H]1CCCN1C[C@H](C)N1C[C@@H](Cc2ccccc2)N(CCc2ccc(Cl)c(Cl)c2)C1=N	.	.	.	-0.1	.
Cc1cccc(N2CCN(C(=O)C3COc4ccccc4O3)CC2)c1C (stereo unspecified)	-1.1	3.2	1.6	206.3*	-0.2
CCCn1c2ccccc2c2cc(C(=O)O)ccc21	.	-5.0	.	325.3*	0.2
Cc1c(C=O)c2ccccc2n1CCOc1ccccc1F	-1.3	2.6	2.0	0.4	4.3
Cc1cccc(/C=C/C(=O)c2ccc([N+](=O)[O-])o2)c1	.	43.4	.	-2.1	.
CCn1c(C(C)NC(=O)c2ccc(Cl)cc2)n[nH]c1=S (stereo unspecified)	14.8	6.7	5.8	0.5	0.6
CC1(C)Cc2cccc(OCC(=O)N3CCN(c4cccc(Cl)c4)CC3)c2O1	3.5	-0.3	-6.3	7.4	.
CC(=O)Nc1c(Cl)cc([N+](=O)[O-])c2ccccc12	6.0	22.2	9.6	1.9	4.9
CC(=NNc1ccc([N+](=O)[O-])cc1)c1ccc(N)cc1	2.2	.	-6.6	.	.
